Here are results for 9 molecules from PubChem BioAssay (NCI).

The structures appear in SMILES notation. This is part of a sample that, as a whole, favours compounds with a hit. Of some 83,000 tested, about 20% had one in any assay.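 Percent growth is the endpoint: 0 to 100 indicates growth inhibition (40 means 60% inhibition), 0 means no net growth, and negative values indicate cell death.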 Unmarked numbers belong to inactive results. The source made the active and inactive calls. Rule for the calls: active = growth percent below 10; inactive = the rest.

What all share (test): NCI-60 one-dose screen, 48 h (100 = growth as untreated, 0 = no growth, -100 = all killed)
Conditions in all cases: 10 µM unless noted

In assay [1] the test system is SR leukemia.
Assay [2] has as its system RPMI-8226 leukemia.
Assay [3] relates to OVCAR-8 ovarian.
Assay [4] deals with OVCAR-5 ovarian.
Assay [5] deals with OVCAR-4 ovarian.
For assay [6], the system named is SK-OV-3 ovarian.
For assay [7], the system named is IGROV1 ovarian.
For assay [8], the system named is OVCAR-3 ovarian.
The subject of assay [9] is HS 578T breast.
The test system of assay [10] is NCI/ADR-RES ovarian.
For assay [11], the system named is T-47D breast.
Assay [12] relates to BT-549 breast.
The test system of assay [13] is MDA-MB-435 melanoma.
Assay [14] relates to SW-620 colon.
Assay [15] has as its system MCF7 breast.
The test system of assay [16] is HCT-116 colon.
The subject of assay [17] is HCC-2998 colon.
Assay [18] deals with KM12 colon.

Regarding `C=C1C(=O)O[C@H]2[C@H]1CC/C(COC(=O)C(=O)c1c[nH]c3ccc(Cl)cc13)=C\CC[C@@]1(C)O[C@@H]21`, the growth in [1] was 1.13% (active); in assay [2] it was -39.1% (active); in [3] it was -30.3% (active); in [4], -36.6% (active); in assay [5] it was -89.3% (active); in assay [6], 26.2%. Further, the growth is -81% (active) in assay [7]; -95% (active) in assay [8]; -14.2% (active) in [9]; -20% (active) in [10]; -44.9% (active) in assay [11]; -87.2% (active) in assay [12]. Further, the growth in assay [13] is -96.4% (active); in assay [14] it was -75.5% (active); in assay [15], -32.5% (active); in [16], -99.6% (active); in assay [17], -75.9% (active); in assay [18], -72.8% (active).

As for `CN1CCOCCN(C)Cc2ccc3ccc(cc3c2)CN(C)CCOCCN(C)Cc2ccc3ccc(cc3c2)C1`, the growth in assay [1] is 9.14% (active); in assay [2], 36.7%; in [3] it was 103%; in [4], 134%; in assay [5] it was 78.4%; in assay [6], 146%. In addition, the growth is 74.8% in assay [7]; 75.6% in [8]; 90.6% in assay [9]; 83.5% in [10]; 119% in assay [11]; 93.6% in assay [12]. In addition, the growth in assay [13] is 82.9%; in [14], 22.4%; in assay [15], 77.5%; in [16], 28.3%; in assay [17], 100%; in assay [18] it was 73.7%.

Consider `COc1ccc(Oc2ccc(/C=C/C(=O)c3ccc(OC)c(OC)c3)cc2)cc1`, for which the growth in assay [1] was 50.9%; in [2], 54.7%; in assay [3], 73.8%; in assay [4] it was 112%; in assay [5] it was 62.8%; in [6], 97.3%. Besides, the growth in assay [7] is 85.5%; in assay [8] it was 86.7%; in [9] it was 88.2%; in assay [10], 83.4%; in assay [11], 60.8%; in assay [12], 85.3%. The growth in [13] is 90.3%; in assay [14], 83.9%; in assay [15], 56.3%; in assay [16], 69.3%; in assay [17], 104%; in assay [18], 79%.

`COCCn1cc(-c2nc(-c3cn(CCOC)c4ncccc34)cs2)c2cc(F)ccc21`: the growth in assay [1] was 35.3%; in [2], 61.3%; in assay [3] it was 62.4%; in [4], 38.8%; in [5] it was 25.4%; in assay [6], 76.8%. Besides, the growth in assay [7] was 30.1%; in assay [8], 17.6%; in assay [9], 70.8%; in assay [10], 63.8%; in assay [11] it was -11.9% (active); in assay [12], 51.7%. For the same molecule, the growth in assay [13] is 59.1%; in assay [14], 90.7%; in assay [15], 7.84% (active); in assay [16] it was 61.8%; in assay [17] it was 42.1%; in assay [18], 10.6%.

Consider `CCCCn1c(NC(C)=O)c(S(=O)(=O)c2ccccc2)c2nc3ccccc3nc21`, for which the growth is 86.9% in assay [1]; 107% in assay [2]; 98.9% in assay [3]; 93.2% in [4]; 100% in assay [5]; 98.5% in [6]. The growth in [7] was 76.3%; in [8], 95.7%; in [9] it was 95.9%; in [10] it was 97.7%; in assay [11], 79.9%; in [12] it was 103%. Also, the growth was 106% in assay [13]; 109% in [14]; 98.4% in assay [15]; 127% in [16]; 113% in assay [17]; 103% in assay [18].

For the molecule `Clc1ccc2nn3c4ccccc4c(OCCN4CCOCC4)nc3c2c1`, the growth in assay [1] is 88.1%; in assay [2] it was 91.8%; in assay [3], 85%; in assay [4], 93.2%; in assay [5], 90%; in [6], 94.1%. The growth is 71% in [7]; 97.5% in [8]; 97.5% in assay [9]; 80.4% in [10]; 87.7% in [11]; 97.8% in [12]. In addition, the growth in assay [13] was 103%; in [14] it was 88.1%; in assay [15] it was 83.4%; in assay [16], 88.7%; in assay [17], 107%; in assay [18], 100%.

In the case of `Cc1ccc(NC(=O)c2sc3nc(C)c(C(O)c4ccccc4)cc3c2N)cc1` (configuration not stated), the growth in assay [1] was 1.92% (active); in assay [2] it was 5.22% (active); in [3], 18.6%; in [4], 34.6%; in assay [5], 46.1%; in assay [6] it was 14.7%. The growth in assay [7] is 28.4%; in assay [8] it was 5.7% (active); in assay [9] it was 9.32% (active); in [10] it was 7.94% (active); in assay [11] it was 42.3%; in [12], 61.6%. The growth in [13] is -13.1% (active); in assay [14], 23.1%; in assay [15] it was 19.2%; in [16] it was 13.7%; in assay [17], 12.1%; in assay [18], 16.8%.

As to `Cc1cccc(NC(=O)N/C(N)=N/c2nc3ccccc3s2)c1`, the growth was 27.1% in assay [1]; 26.4% in assay [2]; 35.5% in assay [3]; 56.4% in assay [4]; 56.9% in [5]; 35.2% in assay [6]. For the same molecule, the growth is 36.9% in assay [7]; 8.85% (active) in assay [8]; 23.8% in assay [9]; 15% in assay [10]; 35.5% in [11]; 57.2% in assay [12]. The growth is 2.83% (active) in [13]; 34.3% in assay [14]; 21.9% in [15]; 23.8% in [16]; 56.4% in assay [17]; 25.1% in assay [18].

With `COc1ccc(OC)c(Nc2nnc(-c3cc(OC)c(OC)c(OC)c3)o2)c1`, the growth in assay [1] was 89.6%; in assay [2], 95.2%; in [3], 104%; in assay [4], 105%; in assay [5], 99.3%; in [6] it was 104%. For the same molecule, the growth in assay [7] was 98.5%; in assay [8], 112%; in assay [9], 107%; in assay [10], 94.4%; in assay [11], 82.2%; in assay [12], 88.8%. In addition, the growth in assay [13] was 102%; in assay [14] it was 108%; in assay [15], 105%; in assay [16], 103%; in [17], 103%; in [18], 94.6%.
